These results are taken from PubChem BioAssay (NCI).

About 83,000 compounds went through this panel and 20% of them were active in at least one assay; those are over-represented in the sample as a whole.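 Growth was measured after 48 h exposure to one concentration of compound in 96-well plates. Values under 10 count as active.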 A number with no mark means an inactive call. Active and inactive are the calls of the source.

The assay concerns HL-60(TB) leukemia. The assay can be described thus: NCI-60 one-dose screen, 48 h (100 = growth as untreated, 0 = no growth, -100 = all killed). As to conditions: 10 µM unless noted.
`Cc1c(CC(=O)Nc2ccccc2)nnn1-c1ccccc1`: the growth is 99.3%.
Under `N#C/C(=C\c1ccc(-c2ccccc2F)o1)c1nc(-c2ccco2)cs1` stands 91.2%; under `CCOC(=O)c1c2c(c(C)n1Cc1ccccc1)-c1nc(N)ncc1CC2`, 96.2%; under `CN(C)Cc1c(-c2ccccc2)[nH]c2ccccc12`, 92.9%.
With `Cn1cnc([N+](=O)[O-])c1/C=C1\Oc2ccc(Br)cc2C1=O` the figure was 75.5%; with `COc1cc(C2CC(c3ccc(Nc4nc(NCCO)nc(NCCO)n4)cc3)=NN2c2cc(Cl)cc(Cl)c2)cc(OC)c1OC` (stereo not given), -5.04% (active); with `CCCCCCN(C)Cc1ccc(OCCOc2ccc(CN(C)CCCCCC)cc2)cc1`, -43.4% (active).
Under `O=C1C=CC2(O)OC/C(=C\c3ccccc3)C(O)=C2C1=O` (stereo not given) stands 4.63% (active).
On to `COc1ccc(N=N/N=c2\sc3cc(OC)ccc3n2C)cc1`, for which the growth was 102%.
With `COc1cc(Cn2ccc3c2-c2oncc2CC3)cc(OC)c1` the figure was 16.6%; with `COc1cc(C(=O)N2N=C(c3ccc(S(C)(=O)=O)cc3)CC2c2ccco2)cc(OC)c1OC` (stereo not given), 90.3%; with `COc1ccc(C(O)(c2ccccc2)C(C(=O)O)c2ccccc2)cc1` (stereo not given), 110%.
`Cc1ccncc1C(N)=O`: the growth is -80.7% (active).
With `COc1ccc(-c2csc(C3=C(O)CN(C(C)C)C3=N)n2)cc1OC` the figure was 76.4%; with `Nc1nc(N)c2c(ccc3nccc32)[nH]1`, 16.5%.
Take `O=S(=O)(Nc1ncccn1)c1ccc(Nc2ccc3nnc(-c4ccncc4)n3n2)cc1`: the growth was 101%.
Under `NC1=NN=C(N)C1=Cc1cc2ccccc2n2nnnc12` stands 96.8%; under `COc1cc(C(=O)/C=C/c2cccnc2Nc2ccc(Cl)cc2)cc(OC)c1OC`, -27.2% (active).
With `Oc1ccc(CNNc2ccnc3c(O)cccc23)c2cccnc12` the figure was -7.85% (active); with `c1ccc2cc(-c3n(Cc4ccc5ccccc5n4)c4ccccc4[n+]3Cc3ccc4ccccc4n3)ccc2c1`, -55.1% (active).
For `CC1=CC(=O)CC(C)(C)[C@@]1(O)/C=C/[C@@H](C)O`, the growth is 110%.
Under `C=C1C(=O)O[C@H]2[C@H]1CC/C(Cn1cc(-c3ccccc3)nn1)=C\CC[C@@]1(C)O[C@@H]21` stands -28.9% (active); under `Nc1nc(N)c2c(n1)NC(c1ccc(Cl)cc1)CC(c1cccc(Nc3ccncc3)c1)=N2` (stereo not given), 39%.
Under `O=C(Nc1ccc(OS(=O)(=O)c2ccc(F)cc2)cc1)C12CC3CC(CC(C3)C1)C2` stands 52.7%; under `Fc1cc2[nH]ncc2c2c3c(c(-c4cn[nH]c4)nc12)CCCC3`, -13.2% (active); under `CC(=O)N1N=C(c2ccc3c(c2)OCO3)CC1c1c(C)nn(-c2ccccc2)c1N(C)Cc1ccccc1` (stereo not given), 85.6%.
Under `CCOC(=O)Cc1cnc(N/N=C(\C)c2cc3ccccc3o2)s1` stands 65.2%; under `CC(C)C[C@H](NC(=O)Cn1cccc(CNC(=O)c2ccccc2)c1=O)B(O)O`, -51.3% (active).
Consider `ICCC(c1ccccc1)(c1ccccc1)c1ccccc1`, for which the growth is 43.4%.
Under `COc1ccc2nc3c(n2c1)C(=O)C(=O)c1ccccc1-3` stands -48.9% (active).
Under `C1=C\CCCCN2CC[C@H]3[C@H](CCCC/C=C\CCCN4C[C@@H](CCCCC/1)C[C@@H]3C4)C2` stands -35.5% (active); under `COc1cc(C2CC(c3ccc(Cl)cc3)=NN2C=O)ccc1Oc1ccnc2cc(Cl)ccc12` (stereo not given), 85.9%.
With `O=C(NC1CC1)c1cc2n(n1)CC(c1ccccc1)N2` (stereo not given) the figure was 107%; with `COc1ccc2c(c1)sc1nc(-c3ccccc3)c(-c3cccnc3)n12`, 105%.
As for `Cc1cc(C)c2c(=O)[nH]c(SCC(=O)Nc3cccc(S(=O)(=O)N(C)C)c3)nc2n1`, the growth is 97.2%.
Regarding `O=C(Nc1cccc2c(O)c(N=Nc3ccc(S(=O)(=O)Nc4nccs4)cc3)cc(N=Nc3ccc(S(=O)(=O)Nc4nccs4)cc3)c12)C(Cl)Cl`, the growth was 102%.
With `COC(=O)C1C(O)C(C)C(O)C(C)C=C(C)C2=C3C(=C(C)C(=O)c4c(O)c(c(C)c(OC(C)=O)c43)NC(=O)C(C)=C/C=C\C(C)C(O)C(C)C1O)OCO2` (stereo not given) the figure was 141%; with `O=C1c2ccccc2CCc2ccccc21`, 90%; with `CC1=CC2OC34COC3CC(OC(=O)C(F)(F)F)C4(C)C2(C)CC1` (stereo not given), 114%.
Consider `COc1cc(/C(C#N)=C/c2ccc3c(c2OC)OCO3)cc2c1OCO2`, for which the growth was 26.9%.
